# Data as given in the supplement of paper PMC11417369.
# In all, about 25,000 sequences were measured (“ln(normalized median fluorescence intensity)”: median about 7.1, highest 2% from about 10 on). The full list was thinned out, with the highest values kept by preference.
# Test system: PfSIP2 AP2 domain 1 (GST-tagged)
# Experiment: gcPBM binding intensity (ln(normalized median fluorescence intensity)); higher = stronger DNA binding
# Procedure, shortened: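 GST-fused DNA-binding domains of P. falciparum, expressed in E. coli, were applied at about 25 μg on average for 1 h to an Agilent 4 × 180k array of primer-extended double-stranded 36-bp intergenic genomic probes and negative controls. Binding intensity is the highest Masliner-normalised natural-log median intensity across replicate spots of either probe orientation, measured with Alexa488 anti-GST antibody and a 488 nm scan.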
row,Sequence,gcPBM binding intensity (ln)
1,TTAAAGTTACATTCGACACACACATAACAACTAAAT [CACACA_site9130],7.1
2,ATTTATTTATCTAGCTATTCACCATTTTCTTTTGTT [CACACA_negctrl_site1259],6.61
3,ACTAATAACAAAAGCTTGCACTTTTTTTTTCCTAAT,7.82
4,ATATCCATAATAAAAACATGCAACAGAAAAAAAAAA [TGCATGCA_site497],7.14
5,ATAGTAATGCATAAATATATATTATATATATATATA [XGTACX_negctrl_site576],9.1
6,AAATAAATAAATATACGTACATATATATAATATATA [XGTACX_site5124],7.23
7,TATTTTTAGAAAATAAAGAAGGAGAATTGAAAATAT [CACACA_negctrl_site361],7.06
8,CGCATATTTTATGTTTGTACTCATATGAATATCATA [XGTACX_site4717],6.97
9,AAAAATTAACAAAAGGTGCAAACAAATAGTGGTTTT [GTGCAC_site9998],10.8
10,ACCCATTGCTCACGTGCACACATAGAAAAATAATTC [CACACA_site4389],10.1
11,TTTTTTAGATTACATAAATATAAATATAAATATATA [GTGCAC_negctrl_site459],6.68
12,AATATATTGCACCATTGGACCTGAATAATTCTTCCA [CACACA_negctrl_site1071],10.6
13,TGAATAATCAATAGTACACACATATAAATATATATA [CACACA_site2813],7.28
14,CAAATAATATTATGAAGTACTTCAAATTTTGAAAGA [XGTACX_site2530],6.98
15,ATGTTTGAGCCTAAGGTGCATATAAAAATATATGTG [GTGCAC_site9690],10.7
16,GACTACACACAAGGGTGTACATATATATTATATATA [XGTACX_site2247],7.31
17,TTTTTTTTTTTTTTTGCATGTTGAAAATAAAATTAT [TGCATGCA_site86],6.92
18,TATTAAAATATGTCAGTTCTTAAAAAGTTGATGAGT [GTGCAC_negctrl_site77],7.17
19,AGTCATATAAATAGTAGTACTGTGTGTGAAGAAAAA [XGTACX_site5056],7.42
20,ATTTTTTTGGTAATTTGTACATAATATATACATAAT [XGTACX_site3742],7.21

row,Sequence,gcPBM binding intensity (ln)
1,AAATAAAAAAAGAAACGTACATATATTGGTTTCGTC [XGTACX_site3510],6.96
2,TAATATGAAAAGTGTACACACGCACAGACAAAAAAA [CACACA_site5594],7.33
3,TTTAAAAAATAATATTGTACTATTCTCCCAATTTCT [XGTACX_site7079],6.57
4,AAAAAAAAGTTGTAAGTGCATGTATATAATAATATT,8.08
5,CATACATATACTTTGTGTACATATATATATTATATA [XGTACX_site97],7.51
6,TGTGTGTGTATATGTGTGCACATATAAAATAGAAGA [GTGCAC_site9714],8.95
7,CATTTGCACACGCACACACACATAAAAAGAAAAATA [CACACA_site6297],7.71
8,TTATAATTTTAATGTGCACACAATTAAAATATTATA [CACACA_site5172],9.21
9,AAATAAAAGATATTTTTACACACTTTTGATGAGATC [CACACA_site9000],6.75
10,TTTTTTTTTTTTTTTTTTGGTGAGAGAAGAAAATTC [CACACA_negctrl_site950],7.02
11,ATAAAATTATTATATACATGCAAAATTAATATATTG [TGCATGCA_site507],6.84
12,TTAAATATTTTTAGAGTGCATGTAATAAAAATATAA [GTGCAC_site9414],10.2
13,TTTTTGAGTGCACATACACACAGACATACATTTAAA [CACACA_site5813],11.5
14,AAAAAATAAAAAATATGTACACATTCAAAATTTTAC [XGTACX_site8479],6.91
15,ATTTTTTATATTTAGTGTACATGTTTTAATTTATAA [XGTACX_site7512],7.29
16,TTATAAATATAATTTTGTACATATATATATATATAC [XGTACX_site5064],7.39
17,CAATATATTATATGGGTGCAAACCACATATAAATAA,10.9
18,AGTACAGACATAGACACACACACACCCATAAAAAAA [CACACA_site1515],7.24
19,ATATTCTTGTTTAATACACACTGTAGTATTATATAT [CACACA_site4400],7.17
20,AATTGAATAAATTAAACATGCACAGATGTTCTATTT [TGCATGCA_site692],6.89

row,Sequence,gcPBM binding intensity (ln)
1,AATAGGTGCCTTTTTTCACACACATGTCAACTAAAT [CACACA_site8846],9.34
2,ATTCACAAATATATGGTGCATAATATATATATATAT [GTGCAC_site9674],10.6
3,AGCACACGCAGACACACACACACACGCACACGCACA [CACACA_site6306],8.43
4,TACAACAATTTTTGCACACACCAAAACATAAAATAA [CACACA_site4964],7.52
5,TTTAGTGAGTTTGTTGTGCACTGAAAAAATTACAAT,10.5
6,ATATTATAATTGAAGGTGCAAAATGTAATATAGATA [GTGCAC_site9661],10.6
7,ATAAATAATAAAAAATGTACACATATAAATATAAAG [XGTACX_site727],7.11
8,CATATAAATAGACACACACACACATATAAATAAATA [CACACA_site7156],7.23
9,AGGATTATATATTAATGTACCCGCGTTAATTTTTTT [XGTACX_site2878],6.82
10,TAATATAATCTGAGTGCACACAAATAAATAAACATA [CACACA_site8032],10.3
11,TTTTAATTTATTTATGCACACATATATAATTACACA [CACACA_site8126],7.52
12,TACTTTTATATAGAAAGTACATACAATTCATAGAAT [XGTACX_site2182],6.98
13,ACAAAAAAAAACGTGGTGCATTAATAATATTGTATA [GTGCAC_site9469],10.3
14,TTATTTTCTTTCTATGCACACGCACGTATTTGCCCA [CACACA_site9104],7.91
15,TATGTACACCCATATACACACCTCTATAATATATAT [CACACA_site4563],7.29
16,GGAAAAATATAATATGCATGTTATTATTTTTTTATA [TGCATGCA_site836],6.77
17,AAAAAAAAAAAAAAAAAAAAAAAAATATATAATTTA [CACACA_negctrl_site583],8.71
18,AAGGAAAACAATAGGTGTACCAAACGTCCTAGGAAC [XGTACX_site5732],6.7
